In test [1] the target is Cytochrome P450 2D6 (Homo sapiens) (UniProt P10635). The experiment in a line: Cytochrome P450 family 2 subfamily D member 6 (CYP2D6) small molecule antagonists: luciferase biochemical (cell-free) qHTS assay (AID 1645840). Note: nearly all actives have a fitted effect of over 55% in size. Note: potency is the fitted concentration of half-maximal effect. A digest of the protocol:
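P450-Glo luminescent screen: recombinant CYP2D6 enzyme–proluciferin substrate mix preincubated with compound 10 min at room temperature, then NADPH regeneration added for 1 h at room temperature. Detection reagent added for 20 min; luciferin light read as relative luminescence units.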

Test [2] addresses Cytochrome P450 2C9 (Homo sapiens) (UniProt P11712). The experiment in a line: Cytochrome P450 family 2 subfamily C member 9 (CYP2C9) small molecule antagonists: luciferase biochemical (cell-free) qHTS assay (AID 1645842). Note: nearly all actives have a fitted effect of over 55% in size. Note: potency is the fitted concentration of half-maximal effect. A digest of the protocol:
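Luminescence, after 20 min with luciferin detection reagent, reflected CYP2C9 turnover during a 1 h NADPH-driven reaction at 37C. Enzyme-substrate mix contained 0.4% bovine serum albumin and was preincubated with compound 10 min at room temperature.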
On the technique in general: In qHTS, concentration-response curves come from the screen itself.

The nature of test [3]: Primary qHTS for inhibitors of nuclear receptor binding SET domain protein 2 (NSD2) in an isogenic RCH-ACV NSD2 p.E1099K mutant (9B) (AID 1645876; active = well fitted curve in the direction sought with a large enough effect; an effect the other way counts as inactive or inconclusive; note: nearly all actives have a fitted effect of over 70% in size; note: potency is the fitted concentration of half-maximal effect).
The nature of test [4]: Primary qHTS for inhibitors of nuclear receptor binding SET domain protein 2 (NSD2) in an RCH-ACV wild type WT cells (2C) (AID 1645877; active = well fitted curve in the direction sought with a large enough effect; an effect the other way counts as inactive or inconclusive; note: nearly all actives have a fitted effect of over 70% in size; note: potency is the fitted concentration of half-maximal effect).
Test [5] deals with N-terminal Xaa-Pro-Lys N-methyltransferase 1 (Homo sapiens) (UniProt Q9BV86). Kind of test: Confirmatory qHTS for Inhibitors of N-terminal methyltransferase 1 (NTMT1): MTaseGlo Assay (AID 1645874; active = well fitted curve in the direction sought with a large enough effect; an effect the other way counts as inactive or inconclusive; note: potency is the fitted concentration of half-maximal effect; nearly all actives have a fitted effect of over 65% in size). An outline of the steps:
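Preincubation of NTMT1 (125 nM) plus SAM (100 uM) with test compounds lasted 15 min; methylation of 1 uM SPKRIA then proceeded 30 min in the dark at room temperature. Luciferase signal reported SAH produced.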

The target of test [6] is Catechol O-methyltransferase (Homo sapiens) (UniProt P21964). Kind of test: Confirmatory Screen for Target Class Profiling of Small Molecule Inhibitors of Methyltransferases (AID 1745852). Conditions: MTase-Glo luminescence, SAH detection, recombinant enzyme; measured here: COMT max response; stronger effect = lower value.

The structures appear in SMILES notation. Results filed as inconclusive are left out. Activity calls are given as the source filed them. Unless noted, calls come from the whole dose curve; as a rule, active = well fitted curve in the direction sought with a large enough effect in the repeat runs; inconclusive = weak or mixed curves; inactive = no such curve, though single readings can be large; an effect the other way counts as inactive or inconclusive.

We go through 30 compounds from PubChem BioAssay (NCATS).

Chain of N-terminal Xaa-Pro-Lys N-methyltransferase 1 (Homo sapiens) (Q9BV86 whole entry, looked up): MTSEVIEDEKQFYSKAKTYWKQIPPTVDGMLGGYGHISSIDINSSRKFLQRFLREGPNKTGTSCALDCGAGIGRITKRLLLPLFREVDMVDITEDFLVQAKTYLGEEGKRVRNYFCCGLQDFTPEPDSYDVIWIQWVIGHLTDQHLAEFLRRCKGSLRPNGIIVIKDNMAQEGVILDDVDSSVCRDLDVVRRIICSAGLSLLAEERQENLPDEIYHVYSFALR
Chain of Cytochrome P450 2C9 (Homo sapiens) (P11712 whole entry, looked up): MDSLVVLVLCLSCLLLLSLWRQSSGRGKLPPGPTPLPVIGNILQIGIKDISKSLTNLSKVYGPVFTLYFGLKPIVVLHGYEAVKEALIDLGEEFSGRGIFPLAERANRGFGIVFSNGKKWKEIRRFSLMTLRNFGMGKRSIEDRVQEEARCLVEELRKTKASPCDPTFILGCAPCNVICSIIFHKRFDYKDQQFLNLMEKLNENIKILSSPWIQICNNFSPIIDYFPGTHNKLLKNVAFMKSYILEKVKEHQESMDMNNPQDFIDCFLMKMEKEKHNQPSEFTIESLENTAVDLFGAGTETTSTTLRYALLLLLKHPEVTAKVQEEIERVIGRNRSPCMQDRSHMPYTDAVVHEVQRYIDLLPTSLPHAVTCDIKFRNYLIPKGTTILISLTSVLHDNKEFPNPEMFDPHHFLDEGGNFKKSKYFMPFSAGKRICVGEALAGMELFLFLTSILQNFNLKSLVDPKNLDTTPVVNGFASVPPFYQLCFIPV
Chain of Cytochrome P450 2D6 (Homo sapiens) (P10635 whole entry, looked up): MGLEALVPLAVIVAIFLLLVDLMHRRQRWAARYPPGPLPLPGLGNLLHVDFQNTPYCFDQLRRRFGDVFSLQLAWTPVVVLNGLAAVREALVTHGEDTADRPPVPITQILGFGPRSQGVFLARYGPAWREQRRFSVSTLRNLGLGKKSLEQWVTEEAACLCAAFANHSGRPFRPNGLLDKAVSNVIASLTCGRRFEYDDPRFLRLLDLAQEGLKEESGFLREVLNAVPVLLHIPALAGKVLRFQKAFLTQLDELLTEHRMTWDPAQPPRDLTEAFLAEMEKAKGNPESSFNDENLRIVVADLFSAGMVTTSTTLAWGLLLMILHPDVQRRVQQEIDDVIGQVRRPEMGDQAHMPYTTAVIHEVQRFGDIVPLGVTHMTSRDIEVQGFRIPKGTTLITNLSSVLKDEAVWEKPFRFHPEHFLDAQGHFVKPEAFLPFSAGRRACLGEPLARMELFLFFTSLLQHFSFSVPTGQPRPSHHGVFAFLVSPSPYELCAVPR
Chain of Catechol O-methyltransferase (Homo sapiens) (P21964 whole entry, looked up): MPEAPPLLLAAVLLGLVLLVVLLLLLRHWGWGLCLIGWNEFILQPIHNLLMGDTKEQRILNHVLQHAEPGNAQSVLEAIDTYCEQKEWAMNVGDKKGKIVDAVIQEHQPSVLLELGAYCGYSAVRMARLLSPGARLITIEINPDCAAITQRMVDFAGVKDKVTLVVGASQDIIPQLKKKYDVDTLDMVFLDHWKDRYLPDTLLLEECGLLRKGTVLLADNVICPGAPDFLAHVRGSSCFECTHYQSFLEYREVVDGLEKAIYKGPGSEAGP

With `NC(=O)C(CCC(F)(F)F)N(Cc1ccc(-c2ncon2)cc1F)S(=O)(=O)c1ccc(Cl)cc1` (stereo not given), the Potency is 12 µM (active) in test [1] and 1.51 µM (active) in test [2].
As for `CNC(=O)c1cc(Oc2ccc3nc(N[C@@H]4CCCC[C@H]4O)sc3c2)ccn1`, the Potency is 16.9 µM (active) in test [1] and 8.49 µM (active) in test [2].
For `CS(=O)(=O)c1ccc([C@H](CC2CCCC2)C(=O)Nc2nccs2)cc1`, in that order: 10.7 µM (active) and 6.01 µM (active).
As for `O=[N+]([O-])c1cn2c(n1)OCC(OCc1ccc(OC(F)(F)F)cc1)C2` (stereo not given), in test [1], the Potency result was “inactive”.
With `O=C(O)[C@@H]1C[C@H]2C[C@@H](CCc3nn[nH]n3)CC[C@H]2CN1`, the Potency result in test [1], in test [2], in test [3] and in test [4] was “inactive” in each case.
For `CS(=O)(=O)N(CC(=O)NCC1CC1)c1cc(C(F)(F)F)ccc1Cl`, the Potency entry in test [1], in test [3] and in test [4] was “inactive” each time. In addition, the Potency in test [2] is 3.38 µM (active).
For the compound `CC1(c2nc3c(C(N)=O)cccc3[nH]2)CCCN1` (stereo not given), the Potency entry in test [1], in test [2] and in test [3] was “inactive” in each case.
Regarding `Cc1ccc(-c2ccc3ncc4c(c3n2)n(C2CCN(C(=O)[C@H](C)O)CC2)c(=O)n4C)cn1`, the Potency result in test [1] is “inactive”. Also, the Potency in test [2] was 10.7 µM (active); in test [5], 39.8 µM (active); in test [3], 0.0742 µM (active); in test [4], 0.0742 µM (active).
Regarding `CCCNc1ccc2ncc(-c3ccc4[nH]ncc4c3)n2n1`, the Potency result in test [1] and in test [2] was “inactive” each time. For the same compound, the Potency in test [5] is 8.91 µM (active); in test [3], 0.258 µM (active); in test [4], 0.0916 µM (active). For the same compound, the activity in test [6] is -53.8%.
Turning to `CSc1ccc(C(=O)N[C@@H]2CCCC[C@@H]2NC(=O)CNC(=O)c2cc(C(F)(F)F)ccc2NC(=O)NC(C)C)cc1`, the figures for the Potency in test [1] and in test [2] were 9.52 µM (active) and 3.01 µM (active), respectively.
On to `C=CC(=O)Nc1cccc(CN2C(=O)N(c3c(Cl)c(OC)cc(OC)c3Cl)Cc3cnc(NCCCCN(CC)CC)nc32)c1`, for which the Potency in test [1] is 21.3 µM (active); in test [2], 8.49 µM (active); in test [3], 2.05 µM (active); in test [4], 2.58 µM (active).
For `O=C(CC(c1ccccc1)c1ccccc1)N1CCN(C(c2ccccc2)c2ccccc2)CC1`, in that order: “inactive”, 4.77 µM (active), 7.28 µM (active) and 8.17 µM (active).
As to `CCCN1CCC(c2cccc(S(C)(=O)=O)c2)CC1`, the Potency in test [1] was 8.49 µM (active). Besides, the Potency result in test [2], in test [3] and in test [4] was “inactive” throughout.
Turning to `Cc1cccc(C)c1OCc1cc(C(=O)N2CCC(c3ccncc3)CC2)no1`, the Potency in test [1] was 1.2 µM (active); in test [2], 0.338 µM (active); in test [3] it was 10.3 µM (active).
Consider `CC[C@@H](N)CNc1ccnc(-c2cc(-c3cnn(C)c3)ccc2O)n1`, for which the Potency in test [1] is 9.52 µM (active); in test [2], 13.5 µM (active); in test [3] it was 1.29 µM (active); in test [4], 1.03 µM (active).
Regarding `CCOC(=O)c1cc(C#N)c(N2CCC(C(=O)NS(=O)(=O)Cc3ccccc3)CC2)nc1C`, the Potency entry in test [1], in test [3] and in test [4] was “inactive” in each case. Besides, the Potency in test [2] is 2.68 µM (active).
`C[C@@H](Oc1cc(-n2cnc3ccc(OC4CCN(C)CC4)cc32)sc1C(N)=O)c1ccccc1C(F)(F)F`: the Potency in test [1] is 8.49 µM (active); in test [2], 8.49 µM (active); in test [5], 12.6 µM (active); in test [3], 0.0325 µM (active); in test [4] it was 0.0258 µM (active). In addition, the activity in test [6] was -76.5%.
Regarding `Cc1csc(NC(=O)c2ccc(COc3cccc(Cl)c3)o2)n1`, the values for the Potency in test [1] and in test [2] were 19 µM (active) and 7.56 µM (active), respectively.
Turning to `Cc1cccc(/C=N/Nc2cc(N3CCOCC3)n3nc(-c4ccncc4)cc3n2)c1`, the Potency is 3.79 µM (active) in test [1], 1.34 µM (active) in test [2], 0.578 µM (active) in test [3] and 0.515 µM (active) in test [4].
As to `CN[C@H](C(=O)N[C@H](C(=O)N(C)[C@H](/C=C(\C)C(=O)O)C(C)C)C(C)(C)C)C(C)(C)c1ccccc1`, the Potency result in test [1], in test [2], in test [3] and in test [4] was “inactive” throughout.
As for `OC1CCC(Nc2ncc3nc(Nc4c(F)cc(F)cc4F)n([C@H]4CCOC4)c3n2)CC1` (stereo not given in full), the Potency entry in test [1] and in test [2] was “inactive” each time.
`CC(NC(=O)CCc1nc2ccccc2c(=O)[nH]1)c1ccccc1` (stereo not given): the Potency result in test [1], in test [2], in test [3] and in test [4] was “inactive” in each case.
`CCC(Nc1ncnc2nc[nH]c12)c1nc2cccc(F)c2c(=O)n1-c1ccccc1` (stereo not given): the Potency entry in test [1] was “inactive”. Moreover, the Potency in test [2] is 13.5 µM (active); in test [3], 0.0728 µM (active); in test [4] it was 0.461 µM (active).
Take `O=C1N=C(N2CCOCC2)CN1c1ccc(Cl)cc1`: the Potency entry in test [1], in test [2], in test [3] and in test [4] was “inactive” each time.
Take `Cc1ccc(S(=O)(=O)n2ccc(-c3c(-c4ccc(Cl)cc4)noc3C)n2)cc1`: the Potency entry in test [1] was “inactive”. Moreover, the Potency in test [2] was 5.35 µM (active).
As to `COc1cc(N)c(Cl)cc1C(=O)NC[C@@H]1CCN2CCC[C@@H]12`, the Potency was 10.7 µM (active) in test [1] and 9.52 µM (active) in test [2]. Besides, the Potency result in test [3] was “inactive”.
For the compound `CCCCc1ccc(C(=O)Nc2cc(-c3ccc(Cl)cc3)nn2-c2ccc(Cl)cc2)cc1`, the Potency entry in test [1], in test [2], in test [3] and in test [4] was “inactive” in each case.
On to `O=C(O)c1cccc(S(=O)(=O)N2CCc3ccccc3C2)c1`, for which the Potency result in test [1], in test [2], in test [3] and in test [4] was “inactive” in each case.
For the compound `O=C(CN1C(=O)C2(CCCC2)NCC1c1cc(F)cc(F)c1)Nc1ccc2c(c1)CC1(C2)C(=O)Nc2ncccc21` (stereo not given), the Potency result in test [1], in test [3] and in test [4] was “inactive” each time. Further, the Potency in test [2] was 3.01 µM (active).
Regarding `Cc1cccc2c1NC(=O)C2(c1ccc(O)cc1)c1ccc(O)cc1`, the Potency in test [1] is 26.8 µM (active); in test [2] it was 9.52 µM (active); in test [3] it was 3.25 µM (active); in test [4], 8.17 µM (active).
